CPE inhibition data for 35 compounds are collected here from PubChem BioAssay AID651640 (Broad Institute, 2012).

Hit rate of the full screen: of about 350,000 compounds, about 6,000 (1.7%) were called active. Not shown: some 5% with an inconclusive outcome. Many of the other results were omitted from the sample, so actives are more common in it than they were. A number with no mark means an inactive call. Rule as the data show it: active = CPE inhibition above about 20% (passing the limit was not always enough); inconclusive = no clear call, values can overlap the other calls; tested in BHK-21 cells.

The assay in a line: inhibitors of DENV2 cytopathic effect, primary screen, cell-based, plate reader, single concentration (AID 651640).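 Also: 0% = median of neutral control wells and 100% = median of positive control wells.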 Conditions: DENV2-infected cells, cytopathic effect rescue, at 9.99 µM, stronger effect = higher value. For orientation: Protection from cytopathic effect is a common read-out in antiviral testing.
On to `O=C(c1ccccc1)C(O)(CN1CCCCC1)c1ccccc1` (stereo not given), for which the CPE inhibition is 9.29%.
For `O=C(CCC(=O)N1C[C@H]2C[C@@H](C1)c1cccc(=O)n1C2)NCc1ccccc1C(F)(F)F` the value was 25.4% (active); for `COC(=O)C1=C(c2ccc(F)cc2OCc2ccccc2)C[C@@H]2CC[C@H]1N2C(=O)NCc1ccc2[nH]ccc2c1`, 5.56%.
As to `COC(=O)C1=C(c2ccc(F)cc2OCc2ccccc2)C[C@@H]2CC[C@H]1N2C(=O)NCc1ccc(C(C)(C)C)cc1`, the CPE inhibition is -10.5%.
`COc1ccccc1NC(=O)N1C[C@@H]2C[C@@H](C1)c1cccc(=O)n1C2`: the CPE inhibition was 7.15%.
Take `C/C=C/c1ccc(C2[C@@H]3CN(S(C)(=O)=O)C[C@H]2N3)cc1` (stereo not given in full): the CPE inhibition was 62.5% (active).
For `CC(C)CN1Cc2cc(N3CCCCC3)ccc2-n2nncc2C1` the value was -1.07%; for `O=C1/C(=C\c2ccc3c(c2)OCO3)N2CCC1CC2`, -2.2%.
For `C/C=C/c1ccc(C2[C@@H]3CN(Cc4cncnc4)C[C@H]2N3)cc1` (stereo not given in full) the value was 3.65%.
Take `COc1ccc(-c2ccc([C@H]3[C@H](CO)N4CCCCN(C(=O)Cc5ccncc5)C[C@@H]34)cc2)cc1`: the CPE inhibition was 40.9% (active).
For the compound `c1cc2c(cc1[C@H]1OC[C@H]3[C@@H]1CO[C@@H]3c1ccc3c(c1)OCO3)OCO2`, the CPE inhibition was -8.32%.
The value for `CCOC(=O)[C@]12Cc3ccccc3[C@H]1N(C1CCCCC1)C(=O)c1cc(OC)ccc12` was 12.6%.
The value for `COc1ccc(C#Cc2ccc([C@H]3[C@H](CO)N4CCCCN(C(=O)Cc5ccccc5)C[C@@H]34)cc2)cc1` was -26.2%; that for `CC(=O)NCC1=C(c2ccc3ccccc3c2)C[C@@H]2CC[C@H]1N2Cc1ccco1` was -2.04%; that for `COc1cccc(-c2ccc([C@H]3[C@H]4CN(C(=O)Cc5ccncc5)CCCCN4[C@H]3CO)cc2)c1` was 9.07%.
As for `O=C(Cc1ccncc1)N1CCCCN2[C@@H](CO)[C@H](c3ccc(-c4ccncc4)cc3)[C@@H]2C1`, the CPE inhibition is 8.4%.
As to `O=C(O)[C@H]1[C@H](CO)[C@H]2Cn3c(ccc(-c4ccccc4)c3=O)[C@@H]1N2S(=O)(=O)c1ccccc1F`, the CPE inhibition is 0.732%.
For `O=C(NC1CCCCC1)N1Cc2cc(N3CCCCC3)ccc2-n2nncc2C1` the value was 18.7%; for `c1cc2c(cc1C1OCC3C(c4ccc5c(c4)OCO5)OCC13)OCO2` (stereo not given), 62% (active); for `COc1cccc(-c2ccc3n(c2=O)C[C@H]2[C@H](CO)[C@@H](C(=O)O)[C@@H]3N2C(=O)c2cnccn2)c1`, 0.125%.
In the case of `CCOC(=O)[C@]12Cc3cc(OC)ccc3[C@H]1N(C(C)C)C(=O)c1ccccc12`, the CPE inhibition was 28.6% (active).
The value for `O=C(NC(=S)N1C[C@H]2C[C@H](C1)c1cccc(=O)n1C2)c1ccc(F)cc1` was -11.6%.
Consider `COC(=O)C1=C(c2ccc(F)cc2OCc2ccccc2)C[C@@H]2CC[C@H]1N2C(=O)NCc1ccc(Cl)cc1`, for which the CPE inhibition was 91% (active).
Take `COc1ccc2c(c1)NP(=S)(c1ccccc1)N2` (stereo not given): the CPE inhibition was 1.27%.
With `C[C@]12CCC3C(CC[C@H]4[C@H](O)[C@H](O)CC[C@]34C)C1CCC2=O` (stereo not given in full), the CPE inhibition was -1.57%.
For `Cc1ccc(-n2c(C)cc(/C=C3\C(=O)NC(=O)N(C)C3=O)c2C)cc1C` the value was -7.68%; for `C[C@]12CCCCC1=CC(=O)C1C2CC[C@@]2(C)C1C[C@@H](F)[C@@H]2O` (stereo not given in full), -4.28%.
The value for `O=C(NCC1=C(c2ccc3ccccc3c2)C[C@@H]2CC[C@H]1N2Cc1ccco1)c1cccs1` was 0.357%; that for `O=S(=O)(c1ccccc1)N1CCC2CCNC2C1` (stereo not given) was -0.751%; that for `Cc1ccnc(-n2c(C)cc(/C=C3\C(=O)NC(=S)N(C)C3=O)c2C)c1` was 47.7% (active).
For `Cc1cc(/C=C2/C(=O)NC(=O)N(Cc3ccco3)C2=O)c(C)n1-c1ccc(C(=O)O)cc1`, the CPE inhibition was -3.34%.
The value for `COc1cc(OC)cc(C(=O)NCCN2CCC3(CC2)C(=O)NCN3c2ccccc2)c1` was 5.39%.
On to `CS(=O)(=O)N1CCC2CCNC2C1` (stereo not given), for which the CPE inhibition is -6.24%.
The value for `Clc1ccc([C@@H]2CC3CCC2N3)cn1` (stereo not given in full) was 2.65%.
In the case of `COc1ccc(C2C=C(C)Oc3c2c(=O)oc2ccccc32)cc1OC` (stereo not given), the CPE inhibition is -10.4%.
